This note sets out measurements from ChEMBL document CHEMBL3988442, “University of Dundee, Small-Polar-MMV Screening Library” (2021).

Among all 69,000 compounds or so, about 30 (0.04%) showed an effect of 50% or more. The sample holds strong results, similar compounds and a random draw of the others, so the mix is not that of the screen.

This assay has as its target T1, Histidine--tRNA ligase (Trypanosoma cruzi (strain CL Brener)) (UniProt Q4DA54).
T1 sequence (whole entry): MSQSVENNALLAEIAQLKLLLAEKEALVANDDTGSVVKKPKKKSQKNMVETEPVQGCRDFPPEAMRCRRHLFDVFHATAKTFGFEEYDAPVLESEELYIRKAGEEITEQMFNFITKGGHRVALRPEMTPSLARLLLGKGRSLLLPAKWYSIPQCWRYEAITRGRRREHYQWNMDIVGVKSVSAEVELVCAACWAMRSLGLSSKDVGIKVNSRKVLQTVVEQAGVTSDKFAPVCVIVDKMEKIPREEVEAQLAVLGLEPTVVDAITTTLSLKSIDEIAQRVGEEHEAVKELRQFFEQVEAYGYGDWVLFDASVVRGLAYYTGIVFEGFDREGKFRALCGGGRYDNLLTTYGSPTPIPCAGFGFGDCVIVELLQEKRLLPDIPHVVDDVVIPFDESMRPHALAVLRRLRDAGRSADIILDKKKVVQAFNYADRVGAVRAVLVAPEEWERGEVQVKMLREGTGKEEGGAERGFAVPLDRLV
Put plainly: Trypanosoma cruzi histidyl tRNA synthetase (Tc-HisRS). The class given is functional. The conditions noted are these: 30 µM. Also noted: scale not given: direction of the effect not stated beside the values.
For the compound `CCCN1CC[C@@H]2[C@@H](CO[C@H]2CNC(=O)c2nccn2C)C1`, the Percent Effect is 3.09%. Then `Cc1ccc(N2CCN(C(=O)CN3C[C@@H]4CC[C@H]3C4)CC2=O)cc1`, with 6.47%; and `O=C(NCc1ccoc1)Nc1ccc(CN2CCOC2=O)cc1`, with 3.25%; and `O=C(c1cnccn1)N1C[C@@H]2CCN(c3cccnc3)C[C@@H]2C1`, with 2.96%. For `c1cnc(N2C[C@@H]3COC[C@]3(COCC3CCCC3)C2)nc1`, the Percent Effect was determined as 14.3%. The figure for `CO[C@H]1[C@@H]2CC[C@H]1CN(c1nc(C)nc3ccsc13)C2` is -6.52%; for `Cn1cc(NC(=O)N2CCC2c2ccccc2)ccc1=O` (stereo unspecified) it is 22.6%; for `O=C(c1ccnnc1)N1CCN2C[C@H](Oc3cccc(F)c3)C[C@H]2C1` it is 1.62%. Then `Cc1noc(C)c1CN1CCO[C@H]2CN(Cc3ccc(F)cc3)C[C@H]21`, with 7.2%; and `CNc1cc(-c2cccc(CN)c2)c2cc[nH]c2n1`, with 81.7%. The figure for `NCC1Cc2cc(-c3nccc(N4CCC(O)CC4)n3)cc(F)c2O1` (stereo unspecified) is 33.7%; for `COc1cccn(CC(=O)N2CCCC3(CCOCC3)C2)c1=O` it is 9.9%.

With `Cc1cc(=O)n(C)cc1NC(=O)Cc1cc(F)ccc1F`, the Percent Effect amounted to 57.9%. The figure for `COc1ccc(CNC(=O)Nc2ccc(=O)n(C)c2)cc1` is 76.6%; for `O=C1CC(c2ccccc2Br)c2sc(N3CCOCC3)nc2N1` (stereo unspecified) it is 16.1%. Turning to `O=C(c1ccnnc1)N1CC[C@H]2C[C@H](c3ccncn3)O[C@@H]2C1`, the Percent Effect was found to be 7.44%. The figure for `CC(C)N1CCN(c2ccc3ccc(C(=O)NC4CCCC4)cn23)CC1` is 60.2%; for `O=C(CCc1ccccc1)N[C@H]1CC[C@@]2(CCC(=O)N2)CC1` it is 9.71%. Then `Cc1ccc(C(=O)N2C[C@H]3CCC[C@@]3(COCC3CCOCC3)C2)o1`, with 14.3%; and `CNC(=O)[C@H]1C[C@@H]2CN(S(=O)(=O)c3cccc(C)c3)C[C@@H]2N1C`, with 5.88%. Then `CC(C)N1[C@H](Cn2cncn2)C[C@@H]2CN(Cc3ccsc3)CC[C@@H]21`, with 0%.

Turning to `CNc1nc2c(s1)C(c1ccccc1F)CC(=O)N2` (stereo unspecified), the Percent Effect worked out at 14.9%. In the case of `CCn1ncnc1C1CC(=O)NCc2nc(N3CCOCC3)sc21` (stereo unspecified), the Percent Effect came to 9.45%. The figure for `CCOc1cccc(C2CC(=O)NCc3nc(N4CCCC4)sc32)c1` (stereo unspecified) is 9.84%. With `CN(Cc1ccsc1)C(=O)Nc1ccc(=O)n(C)c1`, the Percent Effect is 13%. The figure for `COC[C@@]12CCC[C@@H]1CN(C(=O)N1CCCC1)C2` is 5.03%; for `NCC1Cc2cccc(-c3nccc(N4CCC(O)CC4)n3)c2O1` (stereo unspecified) it is 20.4%. Then `Cc1ccc(S(=O)(=O)N2C[C@H]3C[C@H](NC(=O)c4ccnn4C)[C@H]3C2)cc1`, with 5.95%. The figure for `CC(=O)N1CCN(c2ccc3ccc(C(=O)NC4CCCC4)cn23)CC1` is 59.4%; for `Cc1ccc2nc(C(=O)N3CCCC[C@]4(C)NC(=O)CCC[C@H]34)cn2c1` it is 2.24%.

In the case of `CN(C)CCNC(=O)c1ccc2ccc(N(C)CC3CC3)n2c1`, the Percent Effect was determined as -9.13%.

On to `COc1ccc(CN2C[C@H]3CC[C@](O)(c4ccc(C)cn4)[C@H]3C2)c(F)c1`, for which the Percent Effect was -0.54%. Then `CNC(=O)[C@H]1C[C@@H]2CN(C(=O)NC(C)C)C[C@H]1O2`, with 1.03%; and `CC(C)NC(=O)[C@H]1C[C@@H]2[C@@H](C1)OCCN2Cc1cccs1`, with 3.48%; and `Cn1cc(C(=O)N[C@H]2CN(S(C)(=O)=O)[C@@H]3CCCO[C@H]23)cn1`, with 4.9%. With `COC[C@H]1CNC(=O)[C@@H]2CCN(Cc3cccc(C)n3)CC[C@H]12`, the Percent Effect amounted to 3.92%. As to `Cc1occc1C(=O)N1C[C@@H]2OCCN(CCN3CCCC3)[C@@H]2C1`, the Percent Effect is 4.9%. Then `CCS(=O)(=O)N1Cc2c(Cn3ccnc3)nn(C)c2C1`, with 2.67%; and `CC(C)C(=O)N1CC[C@@H]2CN(Cc3ccncc3)S(=O)(=O)[C@@H]2CC1`, with 1.07%; and `CC(C)c1nc(CNC2CCCN(c3cccnn3)C2)no1` (stereo unspecified), with 50.6%. The figure for `CCOC(=O)[C@]12CCCN(Cc3nccs3)C[C@H]1CN(S(C)(=O)=O)C2` is 6.45%. The figure for `Cc1ccsc1C(=O)N1C[C@@H]2CN(Cc3ccoc3)CCO[C@@H]2C1` is 3.87%; for `Cc1cccc(C(=O)N2C[C@H](NS(C)(=O)=O)[C@@H]3OCCC[C@@H]32)n1` it is 12.6%; for `CNc1nc2c(s1)C(c1c(F)cccc1Cl)CC(=O)N2` (stereo unspecified) it is 52.2%.

As to `Cc1cc(C(=O)N2C[C@@H]3COC[C@]3(c3nnc(C)o3)C2)on1`, the Percent Effect stood at 0.99%. `CNc1cc(-c2ccc(COCCN)cc2)c2cc[nH]c2n1`: the Percent Effect amounted to 4.88%. Turning to `NCC1Cc2cc(-c3nccc(N4CCC(O)CC4)n3)cc(Cl)c2O1` (stereo unspecified), the Percent Effect stood at 53.1%. On to `O=C1C[C@H]2[C@@H](CCN2C(=O)Cc2cccs2)N1CC1CC1`, for which the Percent Effect worked out at 5.83%.

On to `COc1ccc(CNC(=O)Nc2ccc(CN3CCOC3=O)cc2)cc1`, for which the Percent Effect was 2.12%. The figure for `CN1CCC(NC(=O)[C@H]2CC[C@@H]3[C@@H](CCN3c3ncccn3)O2)CC1` is 5.75%.

Regarding `CC(=O)N1CC[C@@H]2O[C@@H](COCC(=O)N3CCCC3)CC[C@@H]21`, the Percent Effect was 2.63%. Turning to `Cc1noc([C@@H]2C[C@H]3OCC[C@H]3N(Cc3cc(C)c(C)o3)C2)n1`, the Percent Effect came to 8.87%. Regarding `COc1ccc(CN2C[C@@H]3CC[C@H](C2)N(Cc2snnc2C)C3)cc1`, the Percent Effect turned out to be 11.4%. The figure for `CNc1cc(-c2ccccc2CN)c2cc[nH]c2n1` is 40.2%; for `CC1=CC[C@@H]2CN(C(=O)c3ccc(-c4nnn(C)n4)cc3)C[C@@H]2C1` it is 0.8%; for `CCN1CC[C@@]2(C(=O)N3CCOCC3)CCN(C(=O)C(C)C)CC[C@@H]12` it is 4.85%.
